Screening results deposited in PubChem BioAssay by The Scripps Research Institute Molecular Screening Center.
CHO-K1 Ca ag: counter-screen for M1 agonists: effect in parental CHO-K1 cells | Fluo-8 calcium fluorescence; scaled to maximal ATP response, vehicle zero | activation, % at 3 µM | 360,000 compounds, 0.48% hits | AID 602248, 2012; in the data active = activation above about 15%;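 also: untransfected CHO-K1 host cells lacking M1 receptor as counterscreen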
CHRM1 antagonist: human M1 muscarinic receptor antagonists, primary screen, CHO-K1 cells, Fluo-8 calcium fluorescence, 1536-well; inhibition, % at 3 µM; Muscarinic acetylcholine receptor M1 (Homo sapiens), P11229; CHO-K1 hM1, ACh EC80 antagonist; 360,000 compounds, 1.3% hits;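 active = percent inhibition above its own plate's cutoff, namely the mean of that plate's compound wells plus 3 SD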;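 also: peak over basal fluorescence ratio during 140 s after agonist addition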
Target sequence (P11229 whole entry, looked up): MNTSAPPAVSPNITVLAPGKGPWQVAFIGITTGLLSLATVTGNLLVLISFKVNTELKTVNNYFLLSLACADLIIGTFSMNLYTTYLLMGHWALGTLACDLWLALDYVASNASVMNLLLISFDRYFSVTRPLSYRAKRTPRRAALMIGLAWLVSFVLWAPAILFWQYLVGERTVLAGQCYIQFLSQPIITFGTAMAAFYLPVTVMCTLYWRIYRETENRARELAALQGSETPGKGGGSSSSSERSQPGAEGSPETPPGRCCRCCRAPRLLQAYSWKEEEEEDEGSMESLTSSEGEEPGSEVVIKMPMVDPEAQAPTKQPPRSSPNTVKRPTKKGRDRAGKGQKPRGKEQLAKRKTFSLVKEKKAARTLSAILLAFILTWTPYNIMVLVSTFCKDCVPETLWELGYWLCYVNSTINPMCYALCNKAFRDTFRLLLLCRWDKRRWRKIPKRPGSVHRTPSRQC
CHO-K1 Ca antag: counter-screen for M1 antagonists: effect in parental CHO-K1 cells | ATP-induced calcium, Fluo-8 fluorescence | 360,000 compounds, 0.6% hits | inhibition, % at 3 µM;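 active = inhibition above a per-plate cutoff, the plate's mean sample inhibition plus 3 SD, cut at about 24% in these data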
M1 PAM: human M1 muscarinic receptor positive allosteric modulators, primary screen, CHO-K1 cells, Fluo-8 calcium fluorescence, 1536-well | Muscarinic acetylcholine receptor M1 (Homo sapiens), P11229 | CHO-K1 hM1, ACh EC20; 0% = ACh EC20, 100% = maximal ACh | activation, % at 3 µM | 360,000 compounds, 0.088% hits | AID 588819, 2011; in the data active = activation above about 19%, passing the limit was not always enough
M1 ag: human M1 muscarinic receptor agonists, primary screen, Fluo-8 calcium fluorescence, CHO-K1 cells, HTS; 360,000 compounds, 0.33% hits; Muscarinic acetylcholine receptor M1 (Homo sapiens), P11229; activation, % at 3 µM; AID 588814, 2011; CHO-K1 hM1, agonist mode; 0% DMSO, 100% acetylcholine EC100;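 active = activation above the run's mean compound activation plus 3 SD, cut at about 16% in these data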;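 also: peak over basal fluorescence ratio within a 140 s kinetic read after compound addition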
CHO-K1 Ca PAM: nonselective calcium activators in parental CHO-K1 cells, primary screen, counter-screen for M1 PAM project, cell-based, Fluo-8 calcium fluorescence, full deck, 1536-well | 360,000 compounds, 0.02% hits | ATP EC20; 0% at ATP EC20, 100% at ATP max | activation, % at 3 µM | AID 602247, 2012;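 active = activation above the run cutoff, the mean activation of all test compounds plus 3 SD, cut at about 40% in these data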;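 also: peak over basal fluorescence ratio in a 140 s read after ATP addition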
Hits are given with their value. The list is not random: actives were taken first. Their share in the collection is about 2.3%.

How did Cc1nn(C)c(C(=O)N/N=C/c2ccc(-c3ccccc3)cc2)c1Cl do in these assays?
CHO-K1 Ca ag: inactive; CHRM1 antagonist: inactive; CHO-K1 Ca antag: inactive; M1 PAM: inactive; M1 ag: inactive; CHO-K1 Ca PAM: inactive

How did COc1ccc2[nH]c(C)c(-c3csc(N)n3)c2c1 do in these assays?
CHO-K1 Ca ag: inactive; CHRM1 antagonist: inactive; CHO-K1 Ca antag: inactive; M1 PAM: inactive; M1 ag: inactive; CHO-K1 Ca PAM: inactive

What do the screens show for `CC[C@H](C)[C@H]1CNC(=S)N1CC1CCN(CCC(C)(C)C)CC1`?
CHO-K1 Ca ag: inactive; CHRM1 antagonist: inactive; CHO-K1 Ca antag: inactive; M1 PAM: inactive; M1 ag: inactive; CHO-K1 Ca PAM: inactive

What do the screens show for `CCC(=O)N1CCN(c2ccc(NC(=O)COc3ccccc3[N+](=O)[O-])cc2)CC1`?
CHO-K1 Ca ag: inactive; CHRM1 antagonist: 31; CHO-K1 Ca antag: inactive; M1 PAM: inactive; M1 ag: inactive; CHO-K1 Ca PAM: inactive

How did O=C(CN(C(=O)CCC(=O)Nc1nccs1)c1ccc2c(c1)OCO2)NCc1ccccc1 do in these assays?
CHO-K1 Ca ag: inactive; CHRM1 antagonist: inactive; CHO-K1 Ca antag: inactive; M1 PAM: inactive; M1 ag: inactive; CHO-K1 Ca PAM: inactive

What do the screens show for `COc1cc(NC(=O)N[C@@H](Cc2c[nH]c3ccccc23)C(=O)O)c(C(=O)O)cc1OC`?
CHO-K1 Ca ag: inactive; CHRM1 antagonist: inactive; CHO-K1 Ca antag: inactive; M1 PAM: inactive; M1 ag: inactive; CHO-K1 Ca PAM: inactive

What do the screens show for `COC(=O)c1ccc(CN2CCC(CO)(Cc3cccc(OC)c3)CC2)cc1`?
CHO-K1 Ca ag: inactive; CHRM1 antagonist: 74.6; CHO-K1 Ca antag: inactive; M1 PAM: inactive; M1 ag: inactive; CHO-K1 Ca PAM: inactive

What do the screens show for `CCCCCCCCCCCCCCCC[N+](C)(C)CC`?
CHO-K1 Ca ag: inactive; CHRM1 antagonist: 90; CHO-K1 Ca antag: inactive; M1 PAM: inactive; M1 ag: inactive; CHO-K1 Ca PAM: inactive

Results for CCOC(=O)C[N+]1(C)CCN(C(C)=O)CC1 ?
CHO-K1 Ca ag: inactive; CHRM1 antagonist: inactive; CHO-K1 Ca antag: inactive; M1 PAM: inactive; M1 ag: inactive; CHO-K1 Ca PAM: inactive

What do the screens show for `O=C(CN1CCc2ccccc21)NCc1ccc2c(c1)OCO2`?
CHO-K1 Ca ag: inactive; CHRM1 antagonist: inactive; CHO-K1 Ca antag: 29; M1 PAM: inactive; M1 ag: inactive; CHO-K1 Ca PAM: inactive

How did Cc1ccccc1C(OCCN(C(C)C)C(C)C)c1ccccc1 (centres undefined) do in these assays?
CHO-K1 Ca ag: inactive; CHRM1 antagonist: 101; CHO-K1 Ca antag: inactive; M1 PAM: inactive; M1 ag: inactive; CHO-K1 Ca PAM: inactive

How did O=C(OCc1ccccc1)N1CCC2CC1c1cc(N3CCCCC3)ccc12 (centres undefined) do in these assays?
CHO-K1 Ca ag: inactive; CHRM1 antagonist: 34.2; CHO-K1 Ca antag: inactive; M1 PAM: inactive; M1 ag: inactive; CHO-K1 Ca PAM: inactive

Results for N#Cc1ccccc1S(=O)(=O)N1CCN(c2nc(-c3cccnc3)nc3ccccc23)CC1 ?
CHO-K1 Ca ag: inactive; CHRM1 antagonist: 50; CHO-K1 Ca antag: inactive; M1 PAM: inactive; M1 ag: inactive; CHO-K1 Ca PAM: inactive

How did CC1(C(=O)NCc2ccccc2)CCC(=O)N1CCc1c[nH]c2ccccc12 (centres undefined) do in these assays?
CHO-K1 Ca ag: inactive; CHRM1 antagonist: inactive; CHO-K1 Ca antag: 31; M1 PAM: inactive; M1 ag: inactive; CHO-K1 Ca PAM: inactive

How did Cc1ccc(OS(=O)(=O)c2c(C)nn(C)c2Cl)c(C)c1 do in these assays?
CHO-K1 Ca ag: inactive; CHRM1 antagonist: 61.7; CHO-K1 Ca antag: inactive; M1 PAM: inactive; M1 ag: inactive; CHO-K1 Ca PAM: inactive

Results for Cc1ccc(CNC(=O)C2CN(S(C)(=O)=O)c3cc(Cl)ccc3O2)cc1 (centres undefined) ?
CHO-K1 Ca ag: inactive; CHRM1 antagonist: inactive; CHO-K1 Ca antag: inactive; M1 PAM: inactive; M1 ag: inactive; CHO-K1 Ca PAM: inactive

Results for Cc1ccc(C)c(N/C(N)=N/c2nc(C)cc(C)n2)c1 ?
CHO-K1 Ca ag: 27; CHRM1 antagonist: inactive; CHO-K1 Ca antag: 35; M1 PAM: inactive; M1 ag: inactive; CHO-K1 Ca PAM: inactive

Results for CCN1CCN(C2CCCCC2NS(=O)(=O)c2ccccc2)CC1 (centres undefined) ?
CHO-K1 Ca ag: inactive; CHRM1 antagonist: 34; CHO-K1 Ca antag: inactive; M1 PAM: inactive; M1 ag: inactive; CHO-K1 Ca PAM: inactive

What do the screens show for `COc1ccc(S(=O)(=O)NCC(=O)N(CC(=O)NCc2ccccc2)Cc2ccco2)cc1`?
CHO-K1 Ca ag: inactive; CHRM1 antagonist: inactive; CHO-K1 Ca antag: inactive; M1 PAM: inactive; M1 ag: inactive; CHO-K1 Ca PAM: inactive

How did CN(C)CCC(O)(c1ccccc1)c1ccccc1Cl (centres undefined) do in these assays?
CHO-K1 Ca ag: inactive; CHRM1 antagonist: 38; CHO-K1 Ca antag: inactive; M1 PAM: inactive; M1 ag: inactive; CHO-K1 Ca PAM: inactive

Results for CCCCCNC(=O)c1ccc(NC(=O)CC2SC(N3CCCC3)=NC2=O)cc1 (centres undefined) ?
CHO-K1 Ca ag: inactive; CHRM1 antagonist: inactive; CHO-K1 Ca antag: inactive; M1 PAM: inactive; M1 ag: inactive; CHO-K1 Ca PAM: inactive

Results for Cc1cc(Nc2ccc(Cl)cc2)nc(-c2ccccc2O)n1 ?
CHO-K1 Ca ag: inactive; CHRM1 antagonist: inactive; CHO-K1 Ca antag: inactive; M1 PAM: inactive; M1 ag: inactive; CHO-K1 Ca PAM: inactive

How did CN(C)CCC(O)(c1ccccc1)c1ccccc1 do in these assays?
CHO-K1 Ca ag: inactive; CHRM1 antagonist: 67; CHO-K1 Ca antag: inactive; M1 PAM: inactive; M1 ag: inactive; CHO-K1 Ca PAM: inactive

What do the screens show for `NC(=O)CC(NC(=O)Cc1cccc2ccccc12)c1ccc(NC2CCN(Cc3ccccc3)CC2)c([N+](=O)[O-])c1` (centres undefined)?
CHO-K1 Ca ag: inactive; CHRM1 antagonist: inactive; CHO-K1 Ca antag: inactive; M1 PAM: inactive; M1 ag: inactive; CHO-K1 Ca PAM: inactive

Results for Clc1ccc(C2[C@H]3CN(CC4CCCCC4)[C@H](c4ccccc4)C34CC2(c2ccccc2)C4)cn1 (some centres undefined) ?
CHO-K1 Ca ag: inactive; CHRM1 antagonist: inactive; CHO-K1 Ca antag: inactive; M1 PAM: inactive; M1 ag: inactive; CHO-K1 Ca PAM: inactive

How did CC(=O)c1ccc(S(=O)(=O)N2CCNC(=O)C2)cc1 do in these assays?
CHO-K1 Ca ag: inactive; CHRM1 antagonist: inactive; CHO-K1 Ca antag: inactive; M1 PAM: inactive; M1 ag: inactive; CHO-K1 Ca PAM: inactive

Results for CCOC(=O)c1c(C)[nH]c(C(=O)OCC(=O)Nc2sccc2C(N)=O)c1C ?
CHO-K1 Ca ag: 17; CHRM1 antagonist: 31; CHO-K1 Ca antag: inactive; M1 PAM: inactive; M1 ag: inactive; CHO-K1 Ca PAM: inactive

How did CCCc1cc(=O)oc2cc(OC(C)C(=O)NCC3CCC(C(=O)O)CC3)ccc12 (centres undefined) do in these assays?
CHO-K1 Ca ag: inactive; CHRM1 antagonist: inactive; CHO-K1 Ca antag: 27; M1 PAM: inactive; M1 ag: inactive; CHO-K1 Ca PAM: inactive
